tim10-1 inh = inhibits growth of tim10-1 mutant yeast. S. cerevisiae tim10-1 ts strain growth, BacTiter-Glo, 24 h. inhibition, % at 20 µM. hit rate 2.2% among 330,000. AID 463190;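 active = inhibition of at least 40%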;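 note: mutant grown at 25 °C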
SKKanGAS inh = blocks kanamycin growth of S. pyogenes SKKanGAS strain; BacTiter-Glo, 6 h; inhibition, % at 7.5 µM; hit rate 1.3% among 300,000; AID 1662;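 active = mean replicate score, as percent of positive control median, at least 50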;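 note: strain carries kanamycin resistance gene driven by streptokinase promoter and grows in 40 µg/ml kanamycin; loss of luminescence reflects streptokinase promoter inhibition or plain growth inhibition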
TIM10 inh = growth inhibitors of TIM10 yeast strain; S. cerevisiae TIM10 strain growth, BacTiter-Glo luminescence, 24 h; inhibition, % at 10 µM; hit rate 1.4% among 330,000; AID 463195;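 active = inhibition of 40% or more at the single tested concentration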;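 note: wild-type TIM10 isogenic control strain grown at permissive 25 °C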
tim23-1 inh = tim23-1 yeast growth inhibition; inhibition, % at 20 µM; hit rate 1.3% among 330,000; AID 463212; S. cerevisiae tim23-1 growth, BacTiter-Glo luminescence, 24 h;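 active = growth inhibition of the mutant yeast at or above 50%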;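 note: temperature-sensitive mutant grown at 25 °C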
NLRP3 yeast inh = inhibitors of NALP3 inflammasome in yeast; AID 2825; inhibition, % at 10 µM; hit rate 0.39% among 330,000; Yeast reconstituted NLRP3/ASC/caspase-1, beta-gal luminescence, 24 h;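 active = inhibition of 50% or more; inactive = inhibition below 50%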
NALP3 yeast conf = NALP3 inhibition confirmation in yeast. shares compounds with NLRP3 yeast inh. yeast expressing human NALP3, luminescence. inhibition, % at 10 µM. hit rate 81% among 1,300; in the data active = inhibition above about 48%
Casp1 ASC ctr = caspase-1-ASC yeast counter-screen hit | shares compounds with NLRP3 yeast inh | yeast expressing Caspase-1-ASC, luminescence counter screen | inhibition, % at 10 µM | hit rate 66% among 1,000
NALP3 yeast rt = retest-confirmed inhibitor of NALP3 in yeast; shares compounds with NLRP3 yeast inh; yeast expressing human NALP3, luminescence read-out; inhibition, % at 10 µM; hit rate 53% among 1,000
Numbers stand for hits; - = inactive; . = no result given. Rows were chosen to be rich in hits. Some 4.6% of all compounds tested hit in one or more screens of this group. Cut-off read from the data, not from the text of the source, unless noted: active = inhibition above about 50%; inactive = the rest.

SMILES | tim10-1 inh | SKKanGAS inh | TIM10 inh | tim23-1 inh | NLRP3 yeast inh | NALP3 yeast conf | Casp1 ASC ctr | NALP3 yeast rt
NC(=O)CN1CCN(c2nc(-c3ccc(F)cc3)cs2)CC1 | - | - | - | - | - | . | . | .
CCOC(=O)Nc1ccc(S(=O)(=O)NC2CCCCC2)cc1 | - | - | - | - | 57 | 68 | . | .
Cc1ccc2c(c1)c1c(n2C)C(=O)CCC1 | - | - | - | - | 54 | 56 | 63 | 52
CCN1C(=O)[C@H]2[C@@H](c3ccc(-c4ccccc4)cc3)N3CCCC[C@@]3(C(=O)OC)[C@H]2C1=O | - | - | - | - | - | . | . | .
COc1cccc(/C=C/C(=O)NCc2cn3cc(Cl)ccc3n2)c1 | - | - | - | - | - | . | . | .
CN(C)c1ccc(C(C(=O)NC2CCCC2)N(C(=O)c2ccco2)C2CC2)cc1 (configuration not stated) | - | - | - | - | - | . | . | .
c1ccc(-c2ccc(-c3cn4c(n3)CCC4)cc2)cc1 | - | - | - | - | 66 | 68 | 87 | 74
Cc1ccc(S(=O)(=O)c2nc(-c3cccs3)oc2N2CCC(C(N)=O)CC2)cc1 | - | . | - | - | - | . | . | .
O=C1C(Cc2ccccc2)Nc2ncnc(N3CCN(c4ccccc4)CC3)c2N1Cc1ccc(Br)cc1 (configuration not stated) | - | . | - | - | - | . | . | .
CCCN(C(=O)c1ccccc1Cc1ccccc1)C1CCS(=O)(=O)C1 (configuration not stated) | - | - | - | - | - | . | . | .
C=CCn1c(O)c(N=Nc2ccccc2)c2ccccc21 | - | - | - | - | - | . | . | .
O=C(c1ccc(-c2ccccc2)cc1)N1CCN(c2ccccn2)CC1 | - | - | - | - | - | . | . | .
O=C(COc1ccc(Br)cc1Cl)NC1CCCCC1 | - | - | - | - | 53.3 | - | . | .
O=C(Cc1ccc2ccccc2c1)NC(Cc1ccccc1)C(=O)O (configuration not stated) | - | . | - | - | . | . | . | .
c1ccc2c(c1)-c1cccc3c1c-2cc1ccccc13 | - | . | - | - | - | . | . | .
O=C(Cc1ccc(Cl)cc1)NCCS(=O)(=O)N1CCN(c2ccccc2)CC1 | - | - | - | - | - | . | . | .
COc1ccccc1Nc1c([N+](=O)[O-])cc(C)cc1[N+](=O)[O-] | - | - | - | - | - | . | . | .
CCn1c(COc2ccc(C)cc2)nc2ccccc21 | - | - | - | - | 65 | 79 | . | .
COC(=O)c1ccccc1NC(=O)C1CCCN(S(=O)(=O)c2ccc(OC)cc2)C1 (configuration not stated) | - | - | - | - | 64.2 | 76.8 | 62.6 | 60.4
Cc1nc2c3ccccc3nc(NNC(=O)CCC(=O)NCCN3CCN(c4ccccc4F)CC3)n2n1 | - | - | - | - | 52.2 | 75.8 | 53.5 | 71.2
COc1ccc2sc(-c3ccc(N(C)C)cc3)c(C#Cc3cncn3C)c2c1 | - | . | - | - | - | . | . | .
O=C(NC(=S)/C(=C1\CCCCCN1)[N+](=O)[O-])c1ccccc1 | - | . | - | - | 58.7 | 54.2 | 64.2 | -
COc1ccc(C(=O)NNC(=S)NC(=O)c2ccc(F)cc2)cc1Br | - | 102.9 | - | - | 62.2 | 71.3 | 60.2 | 59.5
CC(=O)c1cccc(N2C(=NC(=O)C3CC3)SC3CS(=O)(=O)CC32)c1 (configuration not stated) | - | - | - | - | - | . | . | .
CCCc1[nH]n(-c2nc3ccccc3s2)c(=O)c1C=NCCCOC | - | - | - | - | - | . | . | .
SMILES | tim10-1 inh | SKKanGAS inh | TIM10 inh | tim23-1 inh | NLRP3 yeast inh | NALP3 yeast conf | Casp1 ASC ctr | NALP3 yeast rt
Cc1noc(C)c1C(=O)Nc1nc2ccccc2s1 | - | . | - | - | 50 | 49 | - | -
COc1ccc(-c2cc(=O)oc3c(C)c(O)ccc23)cc1 | - | - | - | - | - | . | . | .
Cc1cc(O)c(C(=O)/C=C/c2ccccc2)c(=O)o1 | - | - | - | - | - | . | . | .
C=CCNc1nc(Cl)nc(Nc2ccc(OCC)cc2)n1 | - | - | - | - | 52.5 | - | - | -
Cn1ncc2c(Nc3ccc(-c4ccccc4)cc3)ncnc21 | - | - | - | - | 51 | 52 | 60 | 54
CC(C)(C)c1ccc(C(CC(=O)O)NC(=O)Cc2ccc(Cl)cc2)cc1 (configuration not stated) | - | - | - | - | - | . | . | .
Cc1ccccc1C(=O)O/N=C/c1c(N2CCOCC2)n(C)c2ccccc12 | - | - | - | - | 66.1 | 82.7 | 91.8 | 78.8
O=C(CSCc1ccc(Br)cc1)Nc1ccccc1C(=O)N1CCOCC1 | - | - | - | - | - | . | . | .
C#CCNC(=O)C1=C[C@H](C2CCCCC2)C[C@H](OCc2ccc(CO)cc2)O1 | - | - | - | - | 54.3 | 53.8 | 50.7 | -
C[C@H](NC(=O)c1[nH]cnc1C(=O)Nc1ccc(Cl)cc1)C(=O)OC(C)(C)C | - | - | - | - | 58 | 65 | - | -
CCCC1CCC(c2ccc(OCC)cc2)=CC1=O (configuration not stated) | - | - | - | - | 51.7 | 62.2 | - | -
Cc1cccc(-n2cc(-c3ccc([N+](=O)[O-])cc3)[nH]c2=S)c1 | - | - | - | - | - | . | . | .
CC(C#N)Sc1ncnc2sc(-c3ccccc3)cc12 (configuration not stated) | - | - | - | - | - | . | . | .
CCN(CC)c1ncnc2sc3c(c12)CCC3 | - | - | - | - | 61 | 64 | 67 | 57
O=C(NC1CC1)C1=C[C@H](C2CCCCC2)C[C@H](OCc2ccc(CO)cc2)O1 | - | - | - | - | 57.5 | 60.5 | 62.3 | -
Cc1ccc(NC(=O)c2ccc(Cl)c(S(=O)(=O)Nc3c(C)n(C)n(-c4ccccc4)c3=O)c2)cc1Cl | - | . | - | - | - | . | . | .
COc1ccc(/C=C/C(=O)c2cc(Cl)ccc2O)c(OC)c1 | - | - | - | - | - | . | . | .
N#CC(c1ccc(Cl)cc1)N1CCOCC1 (configuration not stated) | - | - | - | - | - | . | . | .
COc1cc(C)ccc1OCCOc1ccccc1Cl | - | - | - | - | 50.9 | 49.0 | - | -
CCN(C[C@H]1N[C@@](Cc2ccccc2)(C(=O)OC)[C@H]2C(=O)N(C)C(=O)[C@@H]12)C(=O)COc1ccccc1 | - | . | - | - | - | . | . | .
O=C(Nc1ccc(N2CCCCC2)cc1)C(Cl)c1ccccc1 (configuration not stated) | - | - | - | - | 50.3 | 55.8 | - | -
CN(CC(=O)N1CCc2ccccc2C1)c1ccccc1 | - | . | - | - | 55 | - | - | 55
COc1ccc(C)cc1S(=O)(=O)NNc1nc(C)cc(C)n1 | - | . | - | - | - | . | . | .
S=C(Nc1cc(Cl)cc(Cl)c1)NC1CCN(Cc2ccccc2)CC1 | - | - | - | - | 56 | 53 | . | .
COc1ccc(OCC(=O)O/N=C(\N)Cc2cccs2)cc1 | - | - | - | - | - | . | . | .
CCOC(=O)Cc1csc(NC(=O)c2cc(C)c(C)s2)n1 | - | . | - | - | 65 | 60 | 79 | 63
CCCCCCCCCCS(=O)(=O)N/N=C/c1ccc(O)cc1 | - | - | - | - | 50.3 | 69.8 | - | -
N#C/C(=C\c1ccccc1)C(=O)NNS(=O)(=O)c1cccc([N+](=O)[O-])c1 | - | . | - | - | - | . | . | .
COC(=O)c1ccc(/C=C(\C#N)c2ccccn2)cc1 | - | - | - | - | 62.7 | 52.0 | - | -
